Results from PubChem BioAssay.

Test: JC-1 mitochondrial potential readout, lung cancer cells – cell-based, A549, JC-1 fluorescence, basal, 24 h, 100 nL, profiling panel (AID 1138);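 further: A549 lung adenocarcinoma cells under basal conditions with no added stimulus; test concentration not given here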
Settings: higher = more signal

Which z-score does the source give for `NCCCCCNC(=O)[C@@H]1C[C@@H]2C(=O)N3CCC[C@H]3C(=O)N2[C@@H]1c1cccc(OCCO)c1` here?
The z-score was -0.269.

With `C=CC[C@]1(C(=O)NCc2ccccc2)N=C(c2ccc(OCCCO)cc2)O[C@H]1c1ccccc1` as the compound, how does the z-score read?
Its z-score is 0.453.

For `COCCOC(=O)N1C(=O)[C@@]2(c3cc(C#CCNC(N)=O)ccc31)[C@H](c1ccc(O)cc1)N1[C@H](c3ccccc3)[C@H](c3ccccc3)OC(=O)[C@H]1[C@@H]2C(=O)N1CCCCCCC1`, which z-score is on record?
Its z-score is -1.18.

With `O=C1[C@H]2[C@H]3[C@H](O)[C@H](O)CC(=NO[C@@H]4O[C@H](CO)[C@@H](O)[C@H](O)[C@H]4O)[C@@H]3CC[C@H]2C(=O)N1Cc1ccc2c(c1)OCO2` as the compound, how does the z-score read?
The z-score was -0.789.

For `O=C1[C@H]2[C@H]3[C@H](O)[C@H](O)CC(=NOCc4ccccc4)[C@@H]3CC[C@H]2C(=O)N1C1CCCCC1`, which z-score is on record?
Its z-score is -0.134.

For `O=C1[C@H]2[C@H]3[C@H](O)[C@H](O)CC(=NO[C@@H]4O[C@H](CO)[C@@H](O)[C@H](O)[C@H]4O)[C@H]3CC[C@H]2C(=O)N1Cc1ccc2c(c1)OCO2`, which z-score is on record?
Its z-score is 0.531.

For `O=C(NN=C1C[C@@H](O)[C@@H](O)[C@@H]2[C@@H]3C(=O)N(c4cccc(Oc5ccccc5)c4)C(=O)[C@@H]3CC[C@H]12)OCc1ccccc1`, which z-score is on record?
Its z-score is -1.25.

Which z-score does the source give for `CC(C)CON=C1C[C@@H](O)[C@@H](O)[C@@H]2[C@@H]3C(=O)N([C@@H](C)c4ccccc4)C(=O)[C@@H]3CC[C@H]12` here?
Its z-score is 1.24.

Which z-score does the source give for `CC(=O)O[C@H]1C2=C(C(=O)[C@@H]3O[C@@H]31)[C@H]1C(C)O[C@@H]2[C@@]23C(=O)[C@@H]4O[C@@H]4[C@@H](O)C2=CO[C@H](C)[C@@H]13` (some centres undefined) here?
The z-score was -1.12.
